In the library only some 2.7% were active in any assay of this set; here they are far more common.
HSP90 inh: HSP90 refolding inhibition in rabbit reticulocyte lysate | luciferase refolding luminescence, 3 h | inhibition, % at 5.6 µM | 290,000 compounds, 0.91% hits | AID 1789;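 active = inhibition above the screen-wide mean plus 3 SD, computed separately per campaign, cut at about 16% in these data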;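 note: 0% = DMSO wells and 100% = 60 µM geldanamycin wells; inhibitors lower the luminescence because luciferase stays unfolded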
SENP6 block: SENP6 protease inhibition | inhibition, % at 10 µM | Recombinant SENP6 catalytic domain, aminoluciferin luminescence | 330,000 compounds, 1.8% hits | Q9GZR1;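 active = inhibition above about 50% at the single tested dose, limit read from the data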;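 note: plate controls were DMSO wells with enzyme for no effect and DMSO wells lacking enzyme for full effect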
Target sequence (Q9GZR1 628-1112 limits assumed): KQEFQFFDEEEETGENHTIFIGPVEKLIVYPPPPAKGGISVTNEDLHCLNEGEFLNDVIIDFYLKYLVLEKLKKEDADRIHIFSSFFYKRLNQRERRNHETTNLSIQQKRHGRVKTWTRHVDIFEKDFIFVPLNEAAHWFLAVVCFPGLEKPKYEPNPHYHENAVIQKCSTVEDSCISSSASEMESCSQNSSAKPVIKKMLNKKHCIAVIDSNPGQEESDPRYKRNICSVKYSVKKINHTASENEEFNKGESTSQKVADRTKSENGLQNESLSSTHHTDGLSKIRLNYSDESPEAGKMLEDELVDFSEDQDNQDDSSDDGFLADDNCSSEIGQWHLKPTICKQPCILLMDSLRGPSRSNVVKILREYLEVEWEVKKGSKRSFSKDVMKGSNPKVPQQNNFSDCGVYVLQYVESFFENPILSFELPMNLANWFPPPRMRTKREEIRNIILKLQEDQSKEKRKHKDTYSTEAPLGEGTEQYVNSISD
SENP8 block-1: inhibitors of human SENP8 protease; Q96LD8; inhibition, % at 10 µM; 330,000 compounds, 1.2% hits; purified SENP8, Z-RLRGG-aminoluciferin cleavage, luminescence; in the data active = inhibition above about 50%
SENP7 inh: SENP7 protease inhibition; Q9BQF6; recombinant SENP7, Z-RLRGG-aminoluciferin luminescence, 40 min; inhibition, % at 5 µM; 330,000 compounds, 1.5% hits; AID 434973;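 active = inhibition above about 50% at the single test dose, limit read from the data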;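 note: plate controls were DMSO with enzyme for no effect and no enzyme buffer wells for full effect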
SENP8 block-2: blocks human SENP8 cleavage of Nedd8 substrate; Q96LD8; recombinant SENP8, Nedd8 substrate fluorescence; inhibition, % at 20 µM; 360,000 compounds, 0.64% hits; AID 602440; in the data active = inhibition mostly above about 40%, no sharp cut-off; inactive = mostly below about 27%
SENP8 conf: human SENP8 inhibition, confirmed; shares compounds with SENP7 inh; Recombinant SENP8, Z-RLRGG-aminoluciferin luminescence, 60 min; inhibition, % at 12.5 µM; 6,200 compounds, 40% hits; AID 488912;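 active = mean inhibition across replicates above about 50%, limit read from the data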
SENP6 conf: confirmation of human SENP6 protease inhibitors; shares compounds with SENP7 inh; 6,200 compounds, 58% hits; inhibition, % at 12.5 µM; recombinant SENP6, Z-RLRGG-aminoluciferin luminescence
SENP7 conf: human SENP7 inhibition, confirmed | shares compounds with SENP7 inh | recombinant SENP7, Z-RLRGG-aminoluciferin luminescence, 40 min | inhibition, % at 12.5 µM | 6,200 compounds, 69% hits | AID 488917
Casp3 select: inhibits human caspase-3 in SENP selectivity test | shares compounds with SENP7 inh | purified caspase-3, Z-DEVD-aminoluciferin luminescence, 60 min | 6,200 compounds, 60% hits | inhibition, % at 12.5 µM | AID 488918;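 active = mean inhibition above about 50%, limit read from the data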;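 note: plate controls were enzyme with DMSO for no effect and wells without caspase-3 for full effect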
Luc interf: interferes with luciferase luminescence in SENP counter-screen. shares compounds with SENP7 inh. Pre-incubated SENP8/Z-RLRGG-aminoluciferin, luciferase luminescence interference. inhibition, % at 12.5 µM. 6,200 compounds, 39% hits;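 active = mean inhibition above about 50% when retested at one dose, limit read from the data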;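 note: plate controls were DMSO wells with completed reaction for no effect and substrate without enzyme for full effect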
* marks the source's active call; other numbers are inactive results; i = inactive; · = no result shown.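 Rule for the calls, unless noted: active = mean inhibition above about 50% in the one-dose retest (limit read from the data); inactive = the rest.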

SMILES	HSP90 inh	SENP6 block	SENP8 block-1	SENP7 inh	SENP8 block-2	SENP8 conf	SENP6 conf	SENP7 conf	Casp3 select	Luc interf
CC(=O)N1c2ccc(S(=O)(=O)NCCC(=O)N(C)Cc3ccccc3)cc2CC1C (configuration not stated)	5	-8	11	-9	5	·	·	·	·	·
COc1cc2[nH]c(=O)n(Cc3ccc(C(=O)N4CCC(N5CCCCC5)CC4)cc3)c(=O)c2cc1OC	-1	-18	-8	-8	-134	·	·	·	·	·
N/C(=N\OC(=O)CCC1CCCC1)c1ccccc1	-1	69*	41	17	5	72*	71*	89*	83*	53*
Cn1c(/C=N/Nc2nc3ccccc3[nH]2)nc2ccccc21	9	83*	60*	74*	16	62*	59*	82*	52*	15
COc1ccc(Cl)cc1Nc1nnc(-c2ccncc2)s1	5	76*	51*	95*	-292	-14	9	-4	1	-6
Clc1ccccc1Nc1nnc(-c2ccncc2)s1	22*	98*	96*	100*	-399	98*	99*	102*	97*	34
O=C(Cc1ccccc1)Nc1ccc(NC(=O)c2ccco2)nc1	-2	-10	-4	5	7	·	·	·	·	·
CCc1cc(=O)oc2c3c(cc(OCC(=O)NCc4ccncc4)c12)OC(C)(C)CC3	-1	52*	9	-3	-206	9	7	1	-2	-4
CC(C)(C)CC(=O)NCc1cccs1	-3	18	4	-5	-2	·	·	·	·	·
CCC(C)[C@H](NC(=O)OC(C)(C)C)C(=O)N/N=C/c1ccc2nccnc2c1 (some centres not stated)	3	1	1	5	-68	·	·	·	·	·
O=C(Nc1cccnc1)c1ccc(Br)s1	-2	11	-14	3	12	·	·	·	·	·
COCc1nnc(NC(=O)c2sc3ccccc3c2Cl)s1	1	55*	46	31	16	41	37	76*	61*	66*
Cc1c(Cl)cccc1NC(=O)c1ccco1	0	-4	0	0	-3	·	·	·	·	·
Cc1cc(N2CCCCC2)n2nc(C)c(-c3ccccc3)c2n1	-2	-6	7	5	-462	·	·	·	·	·
CCOC(=O)c1sc(NC(=O)c2ccc3ncsc3c2)nc1C	12	2	11	59*	-126	-9	-8	-3	12	2
O=C(Nc1nc2c(s1)CCCC2)c1ccc(Br)o1	16*	91*	86*	88*	-40	90*	91*	99*	91*	87*
CC(C)(C)c1cnnn1-c1ccc(/C=N/Nc2ccc([N+](=O)[O-])cc2)cc1	-1	41	64*	-7	-100	4	3	-2	-2	-2
Cc1ccc(Cn2cc(CN3CC(N4CCN(Cc5cccc(C)c5)CC4)CS3(=O)=O)nn2)cc1 (configuration not stated)	·	·	·	·	13	·	·	·	·	·
COc1ccc(-c2cc(C(=O)N3CCN(c4ccccc4)CC3)no2)cc1	-2	-10	-5	-8	6	·	·	·	·	·
Oc1c(Br)cc(/C=N/Nc2nncc3ccccc23)cc1Br	3	72*	69*	17	·	8	11	-1	7	0
CCOc1ccc(N(C(C)C(=O)Nc2ccc(OC)cc2)S(C)(=O)=O)cc1 (configuration not stated)	-3	0	-9	71*	11	6	7	-8	-2	-4
Oc1cccc2ccc(/C=C/c3ccccc3Br)nc12	-1	90*	82*	70*	-46	72*	87*	91*	78*	66*
CCOc1ccc(NC(=O)c2ccc(N)cc2)cc1	-7	6	8	5	-1	·	·	·	·	·
COc1cc(Cn2c(N)c(C#N)c3nc4ccccc4nc32)cc(OC)c1	6	88*	23	8	-295	5	8	12	5	7
O=C(Nc1ccncc1)c1cc2ccccc2cc1O	·	99*	96*	93*	-6	85*	99*	102*	97*	45
SMILES	HSP90 inh	SENP6 block	SENP8 block-1	SENP7 inh	SENP8 block-2	SENP8 conf	SENP6 conf	SENP7 conf	Casp3 select	Luc interf
O=[N+]([O-])c1cccc(-c2nnc(-c3ccc4c(c3)OCO4)o2)c1	3	47	26	65*	-24	15	12	33	45	5
Fc1ccc(Cn2ccc(-c3cnc(-c4ccccc4)s3)n2)cc1	-3	12	-8	21	-491	·	·	·	·	·
Cc1cccc2sc(NC(=O)c3ccc(NS(=O)(=O)c4cccs4)cc3)nc12	-8	86*	70*	45	-326	2	81*	6	31	26
Cc1cc(C(=O)O/N=C(\N)c2ccncc2)ccc1[N+](=O)[O-]	4	37	18	57*	23	8	6	38	43	26
COc1ccc(NC(=O)[C@@H]2CCCN2C(=O)[C@@H]2Cc3ccccc3CN2C(=O)OC(C)(C)C)cc1	1	12	-3	7	7	·	·	·	·	·
Cc1cccc(-n2ncc3c2CCCC3NC(=O)c2ccncc2)c1C (configuration not stated)	·	·	·	·	22	·	·	·	·	·
Cc1nnc(N2C(=O)C(O)=C(C(=O)c3ccco3)C2c2ccc(C(C)(C)C)cc2)s1 (configuration not stated)	0	86*	50	5	-35	24	20	15	32	18
COc1ccc(OCC(=O)Nc2ccccc2C(=O)N2CCCC2)cc1	-2	-7	-2	-8	25	·	·	·	·	·
Cc1cccc(NC(=O)Cn2cnc3c(oc4ccccc43)c2=O)c1C	-3	-10	2	-5	9	·	·	·	·	·
CC1Oc2ccccc2C(=O)N(CC(=O)c2ccc3c(c2)OCCO3)C1=O (configuration not stated)	2	28	6	6	8	·	·	·	·	·
O=c1cc(-c2ccccc2)[nH]c2nc3ccccc3n12	8	88*	88*	98*	-307	2	64*	64*	72*	5
O=C(Nc1ccccc1)c1cc(-c2ccccc2Cl)no1	12	88*	69*	85*	22	81*	81*	95*	69*	74*
COc1ccc(-c2nc3ccccc3n2Cc2ccccc2)cc1	1	-6	5	1	1	·	·	·	·	·
OC(c1ccc(F)c(F)c1)c1nc(-c2ccc3ccccc3c2)cs1 (configuration not stated)	·	·	·	·	1	·	·	·	·	·
Brc1ccc(Cn2c(-c3ccc(Br)o3)nc3ccccc32)o1	4	·	·	·	-28	·	·	·	·	·
N#Cc1ccsc1NC(=O)COC(=O)c1ccc2ccccc2c1	2	91*	84*	86*	17	6	67*	100*	80*	20

Screening data: PubChem, several laboratories
